Assay results: PubChem BioAssay (NCI)
The panel holds about 79,000 compounds, 15% with a hit somewhere; the sample as a whole holds those more often. Calls of active or inactive are those of the source. Rule as the data show it: active = growth inhibition above about 70%; inactive = the rest.

Experiments:
[1] = NCI Yeast Anticancer Drug Screen. Data for the rad52 strain (AID 147);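 also: 0% = growth of vehicle-treated control cultures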; settings: S. cerevisiae rad52 mutant growth inhibition, active compounds read high
Outline: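 Screen used a yeast mutant impaired in DNA repair. After compound exposure, growth was measured. Values reflect inhibition compared with vehicle-treated cells.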

[2] = NCI Yeast Anticancer Drug Screen. Data for the wt1 strain (AID 149);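 also: 0% = growth of vehicle-treated wt1 cultures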; settings: S. cerevisiae wt1 strain (SPY 50644) growth inhibition, active compounds read high
Outline: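 The wt1 strain was treated with compounds, and growth was compared with vehicle-treated cultures to give inhibition.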

[3] = NCI Yeast Anticancer Drug Screen. Data for the rad50EPP+ strain (AID 151);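 also: 0% = growth of vehicle-treated control cultures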; settings: S. cerevisiae rad50 mutant strain, active compounds read high
Outline: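 Exposing the rad50EPP+ strain to each compound, growth was compared with vehicle-only cultures to give inhibition.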

[4] = NCI Yeast Anticancer Drug Screen. Data for the mgt1 strain (AID 153); settings: S. cerevisiae mgt1 mutant growth inhibition, active compounds read high
Outline: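 Genetically defined yeast (mgt1) treated with compound; inhibition of growth expressed against vehicle-treated controls.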

[5] = NCI Yeast Anticancer Drug Screen. Data for the rad50 strain (AID 155);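 also: 0% = growth of vehicle-only cultures of the same strain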; settings: S. cerevisiae rad50 strain growth inhibition, active compounds read high
Outline: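 Cells are treated with compound, grown, and their growth is then scored against vehicle-only cultures of the same repair-deficient yeast strain.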

[6] = NCI Yeast Anticancer Drug Screen. Data for the mec2-1 strain (AID 157); settings: S. cerevisiae mec2-1 strain, active compounds read high
Outline: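 Readout is yeast growth inhibition, normalised to vehicle-treated controls, in the mec2-1 strain exposed to compound.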

[7] = NCI Yeast Anticancer Drug Screen. Data for the rad14 strain (AID 159);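 also: 0% = growth of vehicle-treated control cultures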; settings: S. cerevisiae rad14 strain growth inhibition, active compounds read high
Outline: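 Readout: yeast growth inhibition, referenced to vehicle-only cultures. Strain bears a defined alteration in DNA damage repair.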

[8] = NCI Yeast Anticancer Drug Screen. Data for the sgs1 mgt1 strain (AID 161);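 also: 0% = growth of cultures given vehicle only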; settings: S. cerevisiae sgs1 mgt1 strain, active compounds read high
Outline: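 Growth of a repair-deficient yeast mutant was monitored after compound treatment and expressed as inhibition relative to vehicle-treated cultures.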

[9] = NCI Yeast Anticancer Drug Screen. Data for the CLN2oe strain (AID 163);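 also: 0% = growth of vehicle-only control cultures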; settings: S. cerevisiae CLN2oe strain, active compounds read high
Outline: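 Values reflect how much compound exposure reduced yeast growth, referenced to vehicle-exposed cells. Assay organism is a strain with a defined genetic change affecting cell-cycle control.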

[10] = NCI Yeast Anticancer Drug Screen. Data for the cln2 rad14 strain (AID 165);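 also: 0% = growth equal to vehicle treated cultures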; settings: S. cerevisiae cln2 rad14 strain, active compounds read high
Outline: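 Relative to vehicle controls, growth inhibition of compound-treated cln2 rad14 yeast was recorded.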

[11] = NCI Yeast Anticancer Drug Screen. Data for the bub3 strain (AID 167); settings: S. cerevisiae bub3 mutant strain, active compounds read high
Outline: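 Part of a panel of yeast mutants defective in DNA damage repair or cell cycle regulation. Each strain is grown with compound, and inhibition is calculated relative to solvent-treated cultures.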

[12] = NCI Yeast Anticancer Drug Screen. Data for the wt2 strain (AID 169);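 also: 0% = growth of vehicle-treated yeast cultures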; settings: S. cerevisiae wt2 strain growth inhibition, active compounds read high
Outline: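 Values express reduction in yeast growth under compound treatment, referenced to vehicle-treated cells.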

[13] = NCI Yeast Anticancer Drug Screen. Data for the mlh1 strain (AID 171);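 also: 0% = growth of vehicle-treated control cultures of the same strain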; settings: S. cerevisiae mlh1 strain growth inhibition, active compounds read high
Outline: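 Steps: expose the defined-mutant yeast strain to compound; expose a parallel culture to vehicle; measure growth; express compound effect as inhibition relative to the vehicle culture.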

[14] = NCI Yeast Anticancer Drug Screen. Data for the sgs1 strain (AID 173);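 also: 0% = growth of vehicle-only control cultures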; settings: S. cerevisiae sgs1 mutant, active compounds read high
Outline: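 Treat defined-mutant yeast with compound; measure growth; calculate inhibition relative to vehicle-treated cells.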

[15] = NCI Yeast Anticancer Drug Screen. Data for the mlh1 rad18 strain (AID 175); settings: S. cerevisiae mlh1 rad18 strain growth inhibition, active compounds read high
Outline: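 Test agents were incubated with a yeast strain of defined genotype (DNA damage repair defect). Inhibition of growth was derived by comparison with vehicle-exposed cultures.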

[16] = NCI Yeast Anticancer Drug Screen. Data for the rad18 strain (AID 177); settings: S. cerevisiae rad18 mutant growth inhibition, active compounds read high
Outline: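 A genetically defined yeast mutant impaired in DNA damage repair was treated with test compounds, then its growth was measured against cultures receiving vehicle alone.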

[17] = at 5.0 µM (retest, dose inferred, filed as 0.5)
[18] = at 50.0 µM (retest, dose inferred, filed as 5.0)

Measured: growth inhibition

Cc1ccc(CNc2ccc(Br)cc2)cc1
active: [1]; at 100.0 µM 88% | [2]; at 100.0 µM 82% | [4]; at 100.0 µM 92% | [5]; [18] 89% | [5]; at 100.0 µM 82% | [6]; [18] 90% | [6]; at 50.0 µM 76.7% | [6]; at 100.0 µM 93% | [7]; at 33.0 µM 71% | [7]; at 100.0 µM 92% | [8]; [18] 94% | [9]; at 100.0 µM 81% | [10]; [18] 97% | [11]; [18] 94% | [11]; at 100.0 µM 91% | [12]; at 100.0 µM 87% | [13]; at 100.0 µM 85% | [14]; at 100.0 µM 72% | [15]; [18] 77% | [16]; at 100.0 µM 77%
inactive: [1]; at 1.2 µM 5% | [1]; at 3.7 µM 7% | [1]; at 11.0 µM 18% | [1]; at 33.0 µM 66% | [2]; at 1.2 µM -29% | [2]; at 3.7 µM -28% | [2]; at 11.0 µM -27% | [2]; at 33.0 µM 24% | [3]; at 1.2 µM -10% | [3]; at 3.7 µM -11% | [3]; at 11.0 µM -4% | [3]; at 33.0 µM 14% | [3]; at 100.0 µM 64% | [4]; at 1.2 µM 16% | [4]; at 3.7 µM 12% | [4]; at 11.0 µM 27% | [4]; at 33.0 µM 69% | [5]; at 1.2 µM 17% | [5]; at 3.7 µM 6% | [5]; [17] 61% | [5]; at 11.0 µM 16% | [5]; at 33.0 µM 67% | [5]; at 50.0 µM 62.8% | [6]; at 1.2 µM 1% | [6]; at 3.7 µM 2% | [6]; [17] 63% | [6]; at 11.0 µM 17% | [6]; at 33.0 µM 66% | [7]; at 1.2 µM -17% | [7]; at 3.7 µM -18% | [7]; at 11.0 µM -2% | [8]; [17] -19% | [9]; at 1.2 µM -9% | [9]; at 3.7 µM 11% | [9]; at 11.0 µM 6% | [9]; at 33.0 µM 34% | [10]; [17] 61% | [11]; at 1.2 µM -7% | [11]; at 3.7 µM 11% | [11]; [17] 32% | [11]; at 11.0 µM 26% | [11]; at 33.0 µM 63% | [12]; at 1.2 µM -31% | [12]; at 3.7 µM -30% | [12]; at 11.0 µM -13% | [12]; at 33.0 µM 35% | [13]; at 1.2 µM -32% | [13]; at 3.7 µM -31% | [13]; at 11.0 µM -21% | [13]; at 33.0 µM 40% | [14]; at 1.2 µM -17% | [14]; at 3.7 µM -17% | [14]; at 11.0 µM -15% | [14]; at 33.0 µM 34% | [15]; [17] 28% | [15]; at 50.0 µM 60.2% | [16]; at 1.2 µM -6% | [16]; at 3.7 µM -15% | [16]; at 11.0 µM -7% | [16]; at 33.0 µM 49%

O=C(/C=N/O)Nc1cc(Cl)c(Cl)cc1Cl
active: [3]; at 100.0 µM 83% | [4]; at 100.0 µM 92% | [5]; [18] 98% | [5]; at 50.0 µM 79.2% | [6]; [18] 98% | [7]; at 100.0 µM 75% | [8]; [18] 84% | [10]; [18] 77% | [11]; [18] 89% | [15]; [18] 99% | [16]; at 100.0 µM 78%
inactive: [1]; at 1.2 µM -45% | [1]; at 3.7 µM -47% | [1]; at 11.0 µM -40% | [1]; at 33.0 µM -1% | [1]; at 100.0 µM 62% | [2]; at 1.2 µM -37% | [2]; at 3.7 µM -35% | [2]; at 11.0 µM -36% | [2]; at 33.0 µM -12% | [2]; at 100.0 µM 3% | [3]; at 1.2 µM -17% | [3]; at 3.7 µM 3% | [3]; at 11.0 µM 6% | [3]; at 33.0 µM 51% | [4]; at 1.2 µM -8% | [4]; at 3.7 µM -9% | [4]; at 11.0 µM 34% | [4]; at 33.0 µM 60% | [5]; at 1.2 µM -35% | [5]; at 3.7 µM -21% | [5]; [17] 45% | [5]; at 11.0 µM -33% | [5]; at 33.0 µM 10% | [5]; at 100.0 µM 63% | [6]; at 1.2 µM -34% | [6]; at 3.7 µM -22% | [6]; [17] 55% | [6]; at 11.0 µM -26% | [6]; at 33.0 µM -3% | [6]; at 50.0 µM 65% | [6]; at 100.0 µM 43% | [7]; at 1.2 µM -39% | [7]; at 3.7 µM -31% | [7]; at 11.0 µM -32% | [7]; at 33.0 µM 23% | [8]; [17] -12% | [9]; at 1.2 µM 6% | [9]; at 3.7 µM 18% | [9]; at 11.0 µM 1% | [9]; at 33.0 µM 18% | [9]; at 100.0 µM 63% | [10]; [17] 67% | [11]; at 1.2 µM -32% | [11]; at 3.7 µM -27% | [11]; [17] 17% | [11]; at 11.0 µM -21% | [11]; at 33.0 µM 8% | [11]; at 100.0 µM 57% | [12]; at 1.2 µM -56% | [12]; at 3.7 µM -58% | [12]; at 11.0 µM -38% | [12]; at 33.0 µM -1% | [12]; at 100.0 µM 37% | [14]; at 1.2 µM -55% | [14]; at 3.7 µM -31% | [14]; at 11.0 µM -36% | [14]; at 33.0 µM 28% | [14]; at 100.0 µM 67% | [15]; [17] 36% | [15]; at 50.0 µM 47.2% | [16]; at 1.2 µM -28% | [16]; at 3.7 µM -18% | [16]; at 11.0 µM -12% | [16]; at 33.0 µM 36%

NC(N)=N/N=C/c1cc(Cl)cc(Cl)c1O
inactive: [1]; at 1.2 µM 5% | [1]; at 3.7 µM 4% | [1]; at 11.0 µM 21% | [1]; at 33.0 µM 51% | [2]; at 1.2 µM -14% | [2]; at 3.7 µM -19% | [2]; at 11.0 µM -29% | [2]; at 33.0 µM 1% | [3]; at 1.2 µM 19% | [3]; at 3.7 µM 49% | [3]; at 11.0 µM 50% | [3]; at 33.0 µM 60% | [4]; at 1.2 µM 18% | [4]; at 3.7 µM 17% | [4]; at 11.0 µM 33% | [5]; at 1.2 µM -15% | [5]; at 3.7 µM -7% | [5]; [17] 63% | [5]; at 11.0 µM 4% | [5]; at 33.0 µM 46% | [6]; at 1.2 µM -29% | [6]; at 3.7 µM -18% | [6]; at 11.0 µM -21% | [6]; at 33.0 µM 23% | [6]; at 50.0 µM 61.9% | [7]; at 1.2 µM -8% | [7]; at 3.7 µM 1% | [7]; at 11.0 µM 12% | [8]; [17] 4% | [9]; at 1.2 µM 15% | [9]; at 3.7 µM 23% | [9]; at 11.0 µM 21% | [9]; at 33.0 µM 33% | [10]; [17] 54% | [11]; at 1.2 µM -7% | [11]; at 3.7 µM -6% | [11]; [17] 46% | [11]; at 11.0 µM 4% | [11]; at 33.0 µM 49% | [12]; at 1.2 µM -49% | [12]; at 3.7 µM -40% | [12]; at 11.0 µM -30%
active: [1]; at 100.0 µM 98% | [2]; at 100.0 µM 95% | [3]; at 100.0 µM 74% | [4]; at 33.0 µM 88% | [4]; at 100.0 µM 99% | [5]; [18] 95% | [5]; at 50.0 µM 79.7% | [5]; at 100.0 µM 97% | [6]; [17] 73% | [6]; [18] 96% | [6]; at 100.0 µM 98% | [7]; at 33.0 µM 72% | [7]; at 100.0 µM 98% | [8]; [18] 98% | [9]; at 100.0 µM 93% | [10]; [18] 93% | [11]; [18] 96% | [11]; at 100.0 µM 97%
